# According to PubChem BioAssay (NCI):
# About 83,000 compounds went through this panel and 20% of them were active in at least one assay; those are over-represented in the sample as a whole.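 How to read the values: 0–100, growth inhibition (40 = 60% inhibited); 0, no net growth; -100 to 0, cell death (-40 = 40% of starting cells died; -100 = all dead).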 Unmarked numbers belong to inactive results. The source made the active and inactive calls. Rule for the calls: active = growth percent below 10; inactive = the rest.
# System: MDA-MB-468 breast
# Test: NCI-60 one-dose screen, 48 h (100 = growth as untreated, 0 = no growth, -100 = all killed)
# Conditions: 10 µM unless noted
row,SMILES,growth
1,O=C1NCC2CCCC1C2 (configuration not stated),105%
2,Cc1ccc(/C=C2\SC(=S)N(c3ccc(F)cc3)C2=O)o1,69.6%
3,O=C1Nc2c(ccc(Cl)c2Cl)/C1=C/c1ccc(F)cc1,51.9%
4,COC(=O)C(C(=O)OC)C(Br)C(Br)C(Br)c1ccccc1 (configuration not stated),36.7%
5,COc1cc(CNCCN2C(=O)c3ccc4c5c(ccc(c35)C2=O)C(=O)N(CCNCc2cc(OC)c(OC)c(OC)c2)C4=O)cc(OC)c1OC,-91.6% (active)
6,C=C(C)[C@@H]1CC[C@]2(C(=O)O)CC[C@]3(C)[C@H](CC[C@@H]4[C@@]5(C)C[C@@H](CC#Cc6ccccc6)C(=O)C(C)(C)[C@@H]5CC[C@]43C)[C@@H]12,19.8%
7,C/C=C/CC(C)C(O)C1C(=O)NC(CC)C(=O)N(C)CC(=O)N(C)C(CC(C)C)C(=O)NC(C(C)C)C(=O)N(C)C(CC(C)C)C(=O)NC(C)C(=O)NC(C)C(=O)N(C)C(CC(C)C)C(=O)N(C)C(CC(C)C)C(=O)N(C)C(C(C)C)C(=O)N1C (configuration not stated),4.57% (active)
8,C#CCO[C@H]1CC[C@H](OCC#C)[C@@H]2[C@H]1[C@H]1C[C@@H]3[C@@]4(C)CCC[C@@](C)(C(=O)OC)[C@@H]4CC[C@@]23C=C1C(C)C,91.3%
9,O=C(CSc1oc(-c2ccccc2)nc1S(=O)(=O)c1ccccc1)Nc1ccc(F)cc1,50.1%
10,c1csc(-c2nc(-c3cc4ccccc4c(N4CCOCC4)n3)cs2)c1,5.77% (active)
11,COCCCNC1=C(C#N)C(=O)NC(c2cccs2)S1 (configuration not stated),93.8%
12,O=C1c2ccccc2C(=O)c2c1oc1c2c(=O)[nH]c2ccc(Cl)cc21,-32.4% (active)
